Bioassay records: PubChem, National Center for Advancing Translational Sciences (NCATS)
Sampled rows, rich in hits. Any-hit rate of the full collection: about 6%.
D1 agonist: agonists of human D1 dopamine receptor | activation, % at 2 µM | P21728 | 360,000 tested, 1% active | HEK293 T-REx D1 cells, calcium flux, agonist mode | AID 504660; in the data active means activation above about 30%; further: 0% is about no effect
Target sequence (P21728 whole entry, looked up): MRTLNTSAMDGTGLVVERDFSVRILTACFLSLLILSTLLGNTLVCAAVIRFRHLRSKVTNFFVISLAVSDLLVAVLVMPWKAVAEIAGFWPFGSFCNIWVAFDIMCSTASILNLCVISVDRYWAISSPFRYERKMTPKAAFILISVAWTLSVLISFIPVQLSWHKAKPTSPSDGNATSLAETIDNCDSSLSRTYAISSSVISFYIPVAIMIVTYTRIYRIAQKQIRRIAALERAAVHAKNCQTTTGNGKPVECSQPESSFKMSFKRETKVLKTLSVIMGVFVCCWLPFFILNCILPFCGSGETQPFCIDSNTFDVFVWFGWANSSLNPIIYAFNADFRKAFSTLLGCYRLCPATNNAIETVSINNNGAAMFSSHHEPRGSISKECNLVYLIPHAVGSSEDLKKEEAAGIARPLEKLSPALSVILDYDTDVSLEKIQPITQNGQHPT
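Inducible HEK293 T-REx D1 cells, force-coupled to calcium signalling, were plated at 4000 cells/well with tetracycline and held overnight at 30 C. After no-wash calcium dye loading, compound-evoked calcium rise over 180 s flagged agonists.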
D3 ag: D3 dopamine receptor (human) agonism; P35462; 410,000 tested, 0.58% active; max activation, %; D3R DiscoveRx beta-arrestin cells, luminescence, 90 min; in the data active means max activation above about 30%; further: 0% is about no effect
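Agonist-mode cell screen: cells plated at 1500/well and incubated overnight at 37 °C, then exposed to library compounds for 90 min at 37 °C. Detection reagent was added for 30–60 min at room temperature, and luminescence was read.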
D1 antag: antagonists of human D1 dopamine receptor; activity change, negative = inhibition, % at 10 µM; HEK293 TREx D1 cells, calcium flux, dopamine EC80; active compounds read low; 360,000 tested, 3.2% active; in the data active means activity change below about -30%; further: on the % scale 0 is the no-effect control and ±100 the full control effect
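Cells carrying a force-coupled, tetracycline-inducible human D1 receptor report calcium flux. Each well gets a 10 s baseline, compound with 180 s monitoring, then an EC80 dopamine stimulus with a second 180 s kinetic read.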
D1 PAM: potentiators of human D1 dopamine receptor | 360,000 tested, 0.036% active | P21728 | HEK293 TREx D1 cells, calcium flux, dopamine EC20 potentiation | potentiation, % at 10 µM; in the data active means potentiation above about 30%; further: 0% is about no effect
D3 antag: D3 dopamine receptor (human) antagonism; 360,000 tested, 2.5% active; P35462; D3R cells, DiscoveRx beta-arrestin luminescence, antagonist mode; active compounds read low; max response, negative = inhibition, %; in the data active means max response below about -50%; inconclusive means no clear call, values can overlap the other calls; further: on the % scale 0 is the no-effect control and ±100 the full control effect
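Cells expressing the human receptor were seeded at 1500 cells/well, incubated overnight at 37 degrees C in 5% CO2, then exposed to library compounds with dopamine controls for 90 minutes at 37 degrees C before luminescent detection.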
The depositor's hits bear a star; ? = inconclusive; · = not tested or not shown; ! = a repeat was not active.

SMILES | D1 agonist | D3 ag | D1 antag | D1 PAM | D3 antag
COc1ccc(S(N)(=O)=O)cc1C(=O)NCCCN1CCN(c2ccc(C)cc2)CC1 | 3 | -10 | -42* | -20 | -71*
COc1ccc(OCc2cc(C(=O)NCc3nc(C)cs3)no2)c(Cl)c1 | 17 | 2 | -35* | 8 | 9
COc1cc(CNCc2ccc(SC)cc2)cc(OC)c1 | 33* | -11 | -2 | -1 | -13
COc1cccc(CNC(=O)c2sc3nc(C)cc(C)c3c2-n2cccc2)c1OC | 1 | -6 | 12 | 1 | ·
O=C(O)C1c2ccccc2Cc2ccccc21 | · | -3 | · | · | ?
Nc1nc(CSc2nc3ccccc3s2)nc(Nc2ccccc2)n1 | 10 | · | -24 | -6 | ·
CCCCCOC(=O)C1=C(C)NC(=O)NC1c1ccc(N(C)C)cc1 (stereo unspecified) | 2 | 5 | 29 | 0 | 23
CS(=O)(=O)c1ccc(Sc2nc3ccccc3s2)c([N+](=O)[O-])c1 | 1 | -1 | -6 | -12 | -15
CN(C)CCCNS(=O)(=O)c1cc(Cl)ccc1Cl | 3 | -6 | 18 | -7 | 10
N#Cc1c([N+](=O)[O-])cc([N+](=O)[O-])cc1S(=O)(=O)Cc1ccccc1 | 2 | -14 | -35* | -4 | -102*
CC(=O)N=Cc1c(C)c(C#N)c(=O)n(C)c1O | 10 | 1 | -57* | -9 | 12
Cc1ccc(NC(=O)c2ccc(S(=O)(=O)N3CCC(C)CC3)cc2)cc1 | 0 | -1 | -39* | -5 | 5
Cc1ccc(N2CCN(C(=O)C3CCN(S(=O)(=O)c4ccc5c(c4)oc(=O)n5C)CC3)CC2C)cc1 (stereo unspecified) | 12 | -7 | -44* | -3 | ·
Cc1nn(C)c(Cl)c1NC(=O)OCc1ccc(F)cc1 | 27 | -4 | -61* | -10 | 19
CC1OC(Nc2ccc(N=Nc3ccccc3)cc2)C(O)C(O)C1O (stereo unspecified) | 31* | 7 | -10 | -5 | -2
O=C(c1c(F)cccc1F)N1CCCC(c2nc(-c3ccc(F)cc3)no2)C1 (stereo unspecified) | 6 | 9 | -31* | 2 | -2
CC[C@H]1NC(=O)[C@@H](NC(=O)c2ncccc2O)[C@@H](C)OC(=O)[C@H](c2ccccc2)NC(=O)[C@@H]2CC(=O)CCN2C(=O)[C@H](Cc2ccccc2)N(C)C(=O)[C@@H]2CCCN2C1=O | · | 10 | · | · | ·
Cc1noc(C)c1CSCC(=O)Oc1ccc(N(C)S(=O)(=O)c2ccccc2)cc1 | 28 | -5 | 7 | -13 | -10
CC(=O)Nc1cc(C(=O)N2CCOCC2)ccc1S(=O)(=O)c1ccc(C)cc1 | 1 | 4 | -31* | 2 | -1
CC(C)OC(=O)c1c(NC(=O)c2cccc(C(F)(F)F)c2)sc2c1CCCC2 | 1 | 3 | -10 | 1 | ·
CC(=O)C1=C(O)C2(C)c3c(O)c(C)c(O)c(C(C)=O)c3OC2CC1=O (stereo unspecified) | · | 2 | · | · | 43
Oc1ccc(C[C@H]2CNCCN2CCCCC2CCCCC2)cc1 | 33* | -9 | 10 | -2 | -21
CCOC(=O)c1c(C)[nH]c(CCC(=O)NCCCN2CCN(c3cc(Cl)ccc3C)CC2)c1C | 27 | -30 | -12 | -4 | ·
COC(=O)C1CCN(c2ccc([N+](=O)[O-])cc2)CC1 | 2 | 3 | 15 | -7 | 8
O=C(NCC(c1ccc2c(c1)OCO2)N1CCOCC1)c1ccc(F)cc1 (stereo unspecified) | 1 | -15 | 14 | -2 | ·
SMILES | D1 agonist | D3 ag | D1 antag | D1 PAM | D3 antag
O=C(Nc1ccc(OC(F)(F)F)cc1)C1CC(c2ccc(F)cc2)=NO1 (stereo unspecified) | 8 | 6 | -35* | -3 | 5
COc1ccccc1-c1nnc(NC(=O)C(C)Sc2nncn2C)s1 (stereo unspecified) | 1 | 0 | 3 | 1 | -5
CCOc1ccc(-c2cc(NC(=O)c3c(F)cccc3F)c(C(=O)O)s2)cc1 | 0 | -14 | -49* | -8 | -19
Cc1ccc2nc(NS(=O)(=O)c3ccc(Cl)cc3)c(Nc3ccc(C(=O)O)cc3)nc2c1 | 11 | 3 | -9 | -1 | ·
CC(O)(c1ccc(F)c(F)c1)c1nc(/C=C/c2ccccc2)cs1 (stereo unspecified) | · | -10 | · | · | 0
CCOc1ccc(C(=O)Nc2nnc(S(=O)(=O)Nc3ccccc3)s2)cc1 | -1 | -1 | -8 | -2 | ·
Cc1ccccc1CN1CCC(n2nccc2NC(=O)CCCc2ccccc2)CC1 | 11 | -3 | 4 | -2 | -80*
CN1CCN(c2ccc(CNS(=O)(=O)c3ccc(F)cc3Cl)cc2)CC1 | 7 | -17 | -8 | -5 | -29
CN(C)S(=O)(=O)c1cccc(NC(=O)COC(=O)c2ccc3ccccc3n2)c1 | · | 12 | · | · | 1
O=C1CCC2CN3CCc4c([nH]c5ccccc45)C3CC2C1 (stereo unspecified) | · | -12 | · | · | -90*
Cc1cc(C)cc(N=Cc2[nH]c3ccc(Br)c(Cl)c3c2O)c1 | 55* | -4 | -4 | -4 | ?
COc1ccc(C)cc1NC(=O)c1cn(C)c(=O)c2cc(OC)c(OC)cc12 | 0 | -6 | -5 | 1 | ·
Cc1cc2nc(C)c(=O)n(C)c2cc1C | -1 | 6 | -38* | -8 | 5
CN(C)CCNc1ccc2ncn3c4ccc(O)cc4c(=O)c1c23 | · | 7 | · | · | 0
CCCCCCSc1cc(-c2nc3ccc(C)cn3c2NCCCC)ccc1OC | · | 71* | · | · | 132
Cc1cc(C)cc(NC(=O)C(NCCN2CCOCC2)c2ccccc2)c1 (stereo unspecified) | 6 | -16 | -54* | -7 | ?
CCOC(=O)C1CCN(C(=O)CN(Cc2ccc(Cl)cc2)S(C)(=O)=O)CC1 | -2 | -8 | 3 | 4 | -56*
Cc1oc(-c2ccccc2Cl)nc1CSc1nc2c(c(=O)[nH]1)CCCC2 | 3 | 30* | 14 | 1 | 113
COC(CC(=O)NNC(=S)Nc1ccc(Cl)cc1)OC | 3 | -4 | -30* | 4 | 4
Cc1ccc(N=C2NC(=O)CC(C(=O)Nc3cc(C(F)(F)F)ccc3Cl)S2)cc1 (stereo unspecified) | 0 | -14 | -2 | -2 | ·
CC(OC(=O)CCCN=C1NS(=O)(=O)c2ccccc21)C(=O)N(C)c1ccccc1 (stereo unspecified) | 6 | 1 | 4 | -3 | 0
